Only a selection was taken, and hits are over-represented in it overall.
Sm TGR block: qHTS Assay for the Inhibitors of Schistosoma Mansoni Peroxiredoxins; Schistosoma mansoni thioredoxin glutathione reductase (TGR), Q962Y6; Potency, µM (titrated, usually from 114 µM), for inactives: at the highest dose activity change, negative = inhibition, usual class: inhibitors; 360,000 tested, 3% active; purified TGR, DTNB reduction, TNB absorbance 405 nm; further: potency means the concentration at half of the fitted maximal effect; on the % scale 0 is the no-effect control and ±100 the full control effect; nearly all actives have a fitted effect of over 60% in size
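First, TGR (20 nM dispensed) and NADPH were mixed with compound. Second, a 15 min room-temperature incubation followed. Third, further NADPH and then DTNB were added to start the reaction. Finally, TNB absorbance was monitored kinetically.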
Shiga toxin inh: A qHTS for Small Molecule Inhibitors of Shiga Toxin | Vero cells, Shiga toxin protein synthesis inhibition reporter | inhibition, % at 38.7 µM | 290,000 tested, 9.2% active | AID 2315, 2010; in the data active means inhibition mostly above about 28%, no sharp cut-off; inactive means mostly below about 43%; further: 0% is about no effect
CHX counter: Cycloheximide Counterscreen for Small Molecule Inhibitors of Shiga Toxin. 300,000 tested, 12% active. max response, %. cell reporter, cycloheximide protein synthesis inhibition counterscreen. AID 2314, 2010; in the data active means max response mostly above about 13%, no sharp cut-off; inactive means mostly below about 14%; further: read at 38.3 µM for the half of the compounds with a filed dose; 0% is about no effect
LmPK inh: qHTS Assay for Inhibitors of Leishmania Mexicana Pyruvate Kinase (LmPK) | Q27686 | purified LmPK, Kinase-Glo ATP luminescence, 1 h | Potency, µM (highest dose often 57.5 µM), for the others: at the highest dose activity change, negative = inhibition, most hits filed as inhibitors | 290,000 tested, 0.37% active | AID 1721, 2009; further: potency means the concentration at half of the fitted maximal effect; on the % scale 0 is the no-effect control and ±100 the full control effect
Target sequence (Q27686 whole entry, looked up): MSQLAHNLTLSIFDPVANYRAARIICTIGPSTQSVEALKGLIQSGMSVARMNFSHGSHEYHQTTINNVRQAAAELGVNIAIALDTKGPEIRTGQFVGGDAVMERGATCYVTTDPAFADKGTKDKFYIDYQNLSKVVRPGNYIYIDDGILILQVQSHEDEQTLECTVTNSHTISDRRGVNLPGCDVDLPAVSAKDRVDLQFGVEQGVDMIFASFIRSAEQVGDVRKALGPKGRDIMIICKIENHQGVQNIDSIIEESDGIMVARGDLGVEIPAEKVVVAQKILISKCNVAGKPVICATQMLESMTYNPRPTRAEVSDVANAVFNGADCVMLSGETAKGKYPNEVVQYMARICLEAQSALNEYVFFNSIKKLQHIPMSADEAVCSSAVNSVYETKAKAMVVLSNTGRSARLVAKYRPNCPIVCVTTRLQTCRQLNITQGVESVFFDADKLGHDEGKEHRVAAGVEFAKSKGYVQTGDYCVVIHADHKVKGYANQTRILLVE
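0.1 nM LmPK, 0.5 mM PEP, 0.1 mM ADP; 50 mM imidazole pH 7.2, 7 mM MgCl2, 50 mM KCl; 1 h RT. Kinase-Glo luminescence readout, normalized to no-enzyme (full inhibition) and uninhibited wells.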
Giardia FBPA inh: qHTS Assay for Inhibitors of Fructose-1,6-bisphosphate Aldolase from Giardia Lamblia; 290,000 tested, 0.71% active; AID 2451, 2010; A8B2U2; purified Giardia FBPA; Potency, µM (series often up to 59.6 µM), for inactives: at the highest dose activity, negative = inhibition, actives largely listed as inhibitors; further: potency means the concentration at half of the fitted maximal effect; on the % scale 0 is the no-effect control and ±100 the full control effect; nearly all actives have a fitted effect of over 55% in size
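40 nM FBPA preincubated 10 min at RT with compound (up to 57.5 uM final), then substrate plus GAPDH/TPI/NAD/arsenate coupling and diaphorase/resazurin added. Fluorescence read after 20 min at RT, 525/598 nm.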
Tb PYK inh: qHTS of Trypanosoma Brucei Inhibitors | pyruvate kinase (Trypanosoma brucei), Q57TT1 | Potency, µM (top dose mostly 76.8 µM), for inactives: at the highest dose activity, negative = inhibition, usual class: inhibitors | TbPYK enzyme, Kinase-Glo Plus ATP luminescence, 45 min | AID 624173, 2012 | 410,000 tested, 0.12% active; further: potency means the concentration at half of the fitted maximal effect; on the % scale 0 is the no-effect control and ±100 the full control effect; nearly all actives have a fitted effect of over 50% in size
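Luminescent Kinase-Glo Plus end-point after 45 min room-temperature reaction of T. brucei pyruvate kinase started with 130 uM ADP (final). Buffer TEA 50 mM pH 7.2 with KCl, MgCl2, BSA, Tween-20; titration-based qHTS with fitted concentration-effect curves.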
Numbers without * were called inactive. Unless noted, the call rests on the fitted dose curve; in most records, active means well fitted curve in the direction sought with a large enough effect; inconclusive means small, poorly fitted or top-dose-only effect, or another doubt; inactive means no such curve, though single readings can be large; an effect the other way counts as inactive or inconclusive.

`Cc1ccc2nc(C)cc(Nc3ccc4c(c3)OCCO4)c2c1` gave Sm TGR block 3%, Shiga toxin inh 38*, CHX counter 60*, LmPK inh 7%, Giardia FBPA inh -9% and Tb PYK inh -1%.
`Cc1ccc(-n2c(Cn3ncc4ccccc4c3=O)n[nH]c2=S)cc1` gave Sm TGR block -5%, Shiga toxin inh -8, CHX counter -1, LmPK inh 1%, Giardia FBPA inh -8% and Tb PYK inh inconclusive.
`CC1(C(=O)NNC(=O)c2ccc(=O)oc2)CC1Br` (stereo not drawn) gave Sm TGR block 10µM*, Shiga toxin inh 24, CHX counter 13*, LmPK inh 9%, Giardia FBPA inh 12% and Tb PYK inh 2%.
Screening CCOc1ccc(C(Nc2cccnc2)c2cc(Cl)c3cccnc3c2O)cc1 (stereo not drawn) returned Sm TGR block 0.32µM*, Shiga toxin inh 10, CHX counter 8, LmPK inh 8%, Giardia FBPA inh inconclusive and Tb PYK inh -5%.
Screening CCCOc1ccc(N2C(=O)CC(N(CCc3ccc(OC)c(OC)c3)C(=O)c3ccccc3)C2=O)cc1 (stereo not drawn) returned Sm TGR block 6%, Shiga toxin inh -6, CHX counter -1, LmPK inh 2%, Giardia FBPA inh 0% and Tb PYK inh 3%.
Screening CCc1noc(C)c1C(=O)OCC(=O)NC(=O)c1ccccc1 returned Sm TGR block -21%, Shiga toxin inh 24, CHX counter 11, LmPK inh -2%, Giardia FBPA inh 7% and Tb PYK inh 1%.
O=C(Nc1cccnc1)c1cc(-c2ccc3c(c2)OCO3)on1 was read as Sm TGR block 3%, Shiga toxin inh 89*, CHX counter 30*, LmPK inh inconclusive, Giardia FBPA inh 8% and Tb PYK inh -6%.
`CCc1ccc(C(=O)c2cn(CC(=O)Nc3ccc4c(c3)OCO4)c3ccc(OC)cc3c2=O)cc1` gave Sm TGR block -17% and Tb PYK inh -6%.
CC(C)N(C(C)C)S(=O)(=O)c1ccc(N2CCc3ccccc3C2)nc1 was read as Sm TGR block -5%, Shiga toxin inh 58*, CHX counter 32*, LmPK inh 6%, Giardia FBPA inh 2% and Tb PYK inh -5%.
For CC(=O)c1cccc(NC(=O)c2sc(-n3nc(C)c(Cc4ccc5c(c4)OCO5)c3C)nc2C)c1 the results were Sm TGR block 5% and Tb PYK inh -4%.
For O=C(CN1C(=O)C2(SCC(=O)N2c2cccc(Cl)c2)c2ccccc21)NCCc1ccccc1 (stereo not drawn) the results were Sm TGR block -6% and Tb PYK inh 3%.
Cc1[nH]c(C)c(S(=O)(=O)NCCc2ccc(S(N)(=O)=O)cc2)c1C(=O)N1CCCC1 was read as Sm TGR block 3%, Shiga toxin inh -3, CHX counter -10, LmPK inh -6% and Tb PYK inh -14%.
For CC(C)C(NC(=O)c1ccc2c(c1)OCCO2)c1nc2ccccc2[nH]1 (stereo not drawn) the results were Sm TGR block -33%, Shiga toxin inh 21, CHX counter -10, LmPK inh 3%, Giardia FBPA inh 15% and Tb PYK inh -4%.
`Cc1ccc(-n2c(Cn3nc(C(F)(F)F)cc3C)n[nH]c2=S)cc1` gave Sm TGR block 9%, Shiga toxin inh -5, CHX counter -1, LmPK inh -21%, Giardia FBPA inh -1% and Tb PYK inh 10µM*.
`CC(=O)c1ccc(NC(=S)NC2CCCC(C)C2C)cc1` (stereo not drawn) gave Sm TGR block -6%, Shiga toxin inh 48*, CHX counter 17*, LmPK inh 4%, Giardia FBPA inh 1% and Tb PYK inh 1%.
Screening O=C(c1ccc(COCC(F)(F)F)cc1)N1CCN(c2ccccn2)CC1 returned Sm TGR block 4%, Shiga toxin inh 46*, CHX counter 35*, LmPK inh -1%, Giardia FBPA inh -8% and Tb PYK inh 1%.
COc1ccccc1N1C(=O)S/C(=C\c2cc(C)n(C)c2C)C1=O was read as Sm TGR block inconclusive, Shiga toxin inh 56*, CHX counter 29*, LmPK inh 2%, Giardia FBPA inh -13% and Tb PYK inh -10%.
For O=C(Cc1ccccc1)N1CCC(c2ccccc2)C1 (stereo not drawn) the results were Sm TGR block inconclusive, Shiga toxin inh 80*, CHX counter 28*, LmPK inh 8%, Giardia FBPA inh 4% and Tb PYK inh 2%.
NC(=O)CSc1nc(-c2ccccc2Cl)ns1 was read as Sm TGR block 9%, Shiga toxin inh 19*, CHX counter 45*, LmPK inh -20%, Giardia FBPA inh -6% and Tb PYK inh -10%.
For CCCC(=O)c1ccc(-c2ccccc2)cc1 the results were Sm TGR block -17%, Shiga toxin inh 84*, CHX counter 28*, LmPK inh -11%, Giardia FBPA inh 1% and Tb PYK inh -24%.
`Brc1ccc2c(c1)C(c1ccc(N3CCOCC3)cc1)=NNC(c1cccs1)=N2` gave Sm TGR block 2%, Shiga toxin inh 1, CHX counter 12, LmPK inh 1%, Giardia FBPA inh 0% and Tb PYK inh -10%.
`COc1ccc2nc(NC(=O)CSc3nc(SC)ns3)sc2c1` gave Sm TGR block -11%, Shiga toxin inh 72*, CHX counter 47*, LmPK inh 1%, Giardia FBPA inh 6% and Tb PYK inh -8%.
`CCC(O)(CCN1CCCCC1)c1ccccc1` (stereo not drawn) gave Sm TGR block 14%, Shiga toxin inh -24, CHX counter -3, LmPK inh 2%, Giardia FBPA inh 3% and Tb PYK inh 1%.
Cc1ccc(C(=O)Cc2ccccc2)cc1 was read as Tb PYK inh 2%.
`CC(=O)Nc1ccc(OCc2ccc3c(c2)OCO3)cc1` gave Sm TGR block -3%, Shiga toxin inh 167*, CHX counter 46*, LmPK inh -13%, Giardia FBPA inh -2% and Tb PYK inh -13%.
Cc1cccnc1Nc1nc(-c2ccc(O)cc2O)cs1 was read as Sm TGR block 3%, Shiga toxin inh 112*, CHX counter 39*, LmPK inh -4%, Giardia FBPA inh -22% and Tb PYK inh -12%.
Cc1ccc(NC(=O)N(C2=NCC(C)S2)c2ccccc2)cc1 (stereo not drawn) was read as Tb PYK inh 8%.
Screening NCC1OC(OC2C(N)CC(N)[C@@H](O)[C@@H]2OC2O[C@H](CO)[C@@H](O[C@@H]3OC(CN)C(O)C(O)C3N)C2O)C(N)C(O)C1O (stereo partly drawn) returned Giardia FBPA inh 10%.
For COc1ccccc1CN1CC(C(=O)NCCC2=CCCCC2)CCC1=O (stereo not drawn) the results were Sm TGR block -15%, Shiga toxin inh 2, CHX counter 17, LmPK inh 1% and Tb PYK inh -11%.
Screening COc1ccc(C(=O)Nc2cc(-c3ccccc3)nn2-c2ccccc2)cc1 returned Sm TGR block 8% and Tb PYK inh 1%.
